# Assay results from PubChem BioAssay (NCATS).
# “And” between values parts separate entries of the source, which are not always exact repeats. Equal entries are not always repeated. A number with no mark means an inactive call. Inconclusive results are not listed. The source made the active and inactive calls. Unless noted, the call rests on the fitted dose curve; in most records, active means well fitted curve in the direction sought with a large enough effect; inconclusive means small, poorly fitted or top-dose-only effect, or another doubt; inactive means no such curve, though single readings can be large; an effect the other way counts as inactive or inconclusive.
# Experiments:
# [1] = Cell Viability - BJ (AID 421; calls by dose curve;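 further: potency means the concentration at half of the fitted maximal effect; cells exposed to compound for 40 hours at 37 °C before readout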); details: BJ fibroblast viability, qHTS
# Method in brief: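 Cytotoxicity as drop in intracellular ATP (CellTiter-Glo, 20 min RT) after 40 hr compound exposure of BJ fibroblasts at 37 °C. Titrations scaled between DMSO and 100 uM tamoxifen, Hill-fitted for AC50.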
# [2] = Cell Viability - Jurkat (AID 426;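 active means dose-dependent loss of cell ATP signal giving a full or clear fitted curve, ranked by lower potency value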; further: potency means the concentration at half of the fitted maximal effect); details: qHTS
# Method in brief: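 qHTS, 1536-well; Jurkat E6-1, 5000 cells/well, complete medium; cpd 40 hr, 37 °C; CellTiter-Glo 20 min RT; luminescence. AC50 by Hill fit.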
# [3] = Cell Viability - Hek293 (AID 427;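 active means compounds whose dose-response curve shows a full or clear partial loss of cell viability, called from curve shape rather than a numeric limit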;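 further: potency means the concentration at half of the fitted maximal effect; cells exposed to compound for 40 hours at 37 °C before reading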); details: qHTS
# Method in brief: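 Luminescent ATP content (CellTiter-Glo, 20 min at room temperature) was measured after a 40 hr, 37 °C compound exposure of HEK293 cells. AC50 values came from Hill-equation fits of qHTS concentration-response data normalized to DMSO and 100 uM tamoxifen.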
# [4] = Cell Viability - MRC5 (AID 434; calls by dose curve;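 further: potency means the concentration at half of the fitted maximal effect; potency reflects cytotoxicity seen as loss of intracellular ATP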); details: MRC5 lung fibroblast viability, qHTS
# Method in brief: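 MRC5 normal human lung fibroblasts (1500/well) were treated with compounds for 40 hr at 37 °C in complete medium, and viable cells were measured as intracellular ATP by CellTiter-Glo luminescence. AC50 came from Hill fits, normalized to DMSO and 100 uM tamoxifen.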
# [5] = Cell Viability - SK-N-SH (AID 435; calls by dose curve;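 further: potency means the concentration at half of the fitted maximal effect; compound exposure lasted 40 h at 37 °C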); details: SK-N-SH neuroblastoma cell viability qHTS
# Method in brief: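 Human neuroblastoma line, 40 h exposure at 37 °C, ATP quantified via luciferase luminescence; DMSO and 100 uM tamoxifen define 0 and 100% inhibition for AC50 fitting.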
# [6] = target: Mitogen-activated protein kinase 10 (Mus musculus) (UniProt Q61831); experiment: JNK3 AlphaScreen Assay (AID 530; active means well fitted curve in either direction with a large enough effect, not every such curve was filed as active;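 further: kinase came from lysate of stimulated human HepG2 cells; signal reports phosphorylation of biotinylated GST-cJun 1-79 at Ser73 with 10 µM ATP; on the % scale 0 is the no-effect control and ±100 the full control effect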)
# Method in brief: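 Inhibitors reduce antibody binding to phosphorylated biotin-cJun, lowering AlphaScreen luminescence. Lysates from HepG2 cells pre-activated by IL-1beta plus TNF-alpha supplied JNK3; compounds were titrated.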
# [7] = Cell Viability - NIH 3T3 (AID 541); details: NIH 3T3 cell viability, qHTS; activity change, negative = cytotoxicity: at 92.2 µM (top of the series);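 further: plate controls were DMSO alone for no effect and tamoxifen positive control for full effect; nearly all actives have a fitted effect of over 25% in size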
# Method in brief: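 Luminescent ATP signal (CellTiter-Glo) served as the viability read-out after NIH 3T3 cells were exposed to compounds over a concentration range for 40 hr at 37 °C. Hill-equation modelling of concentration-response data gave AC50.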
# [8] = Cell Viability - HUV-EC-C (AID 542); further: nearly all actives have a fitted effect of over 35% in size; further: potency means the concentration at half of the fitted maximal effect; on activity change, negative = cytotoxicity: on the % scale 0 is the no-effect control and ±100 the full control effect
# Method in brief: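 qHTS cytotoxicity: HUV-EC-C, 1000 cells/well, 5 hr settle, compound 40 hr 37 °C, CellTiter-Glo, luminescence. AC50 via Hill equation.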
# [9] = Cell Viability - H-4-II-E (AID 543); further: on the % scale 0 is the no-effect control and ±100 the full control effect; nearly all actives have a fitted effect of over 35% in size
# Method in brief: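 Luminescent ATP signal (CellTiter-Glo) served as the viability read-out, with cytotoxicity seen as a concentration-dependent ATP drop. Cells were treated for 40 hours in complete medium. AC50 values derive from Hill-equation modelling.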
# [10] = Cell Viability - SH-SY5Y (AID 544); further: nearly all actives have a fitted effect of over 55% in size; further: potency means the concentration at half of the fitted maximal effect
# Method in brief: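 Luminescent ATP read-out (CellTiter-Glo) measures loss of viable SH-SY5Y neuroblastoma cells after 40 hr compound exposure at 37 °C. AC50 values derive from standard Hill modelling of qHTS concentration-response data.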
# [11] = Cell Viability - Renal Proximal Tubule (AID 545); details: renal proximal tubule cells viability, primary cells of rat origin; at 91.7 µM (top of the series);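 further: 0% = DMSO only and -100% = 100 µM tamoxifen; nearly all actives have a fitted effect of over 40% in size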
# Method in brief: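 In this qHTS format, normal rat kidney-derived proximal tubule cells in complete culture medium receive compound titrations, then sit 40 hours at 37 °C before luciferase-based ATP quantitation; potency is reported as AC50 from concentration-response curves.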
# [12] = Cell Viability - Mesenchymal (AID 546);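 further: cells exposed to compound for 40 hours before reading; 0% = DMSO only and -100% = 100 µM tamoxifen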
# Method in brief: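 Normal human renal glomerulus-derived kidney mesenchymal cells, 1000 per well in complete medium, were treated with compounds for 40 hr at 37 °C. Viability was read as intracellular ATP by CellTiter-Glo luminescence; AC50 values came from Hill-equation fits of qHTS concentration-response data.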
# [13] = Cell Viability - N2a (AID 540); details: N2a mouse neuroblastoma cell viability; at 92.2 µM (top of the series);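 further: plate controls were DMSO alone for no effect and tamoxifen control for full effect; nearly all actives have a fitted effect of over 45% in size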
# Method in brief: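 Luminescent ATP signal (CellTiter-Glo, 20 min at room temperature) served as the viability read-out after N2a cells were treated with compounds for 40 hours at 37 °C. Concentration-response data were fitted to the Hill equation for AC50.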
# [14] = NFAT Signaling Pathway (AID 444; active means well fitted curve in either direction with a large enough effect, not every such curve was filed as active;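 further: carbachol stimulus at about its EC50 of 1 µM final; on the % scale 0 is the no-effect control and ±100 the full control effect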); details: Jurkat NFAT-bla M1, carbachol, beta-lactamase ratio, 5 h; at 17.2 µM (top of the series) unless noted
# Method in brief: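 Jurkat cells carrying an NFAT-driven β-lactamase reporter and co-transfected muscarinic M1 receptor were treated with compound plus carbachol (1 uM final, an EC50 level) for 5 h at 37 °C. CCF4 loading followed for 1 h at RT; 460/530 nm ratio gave %activity.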
# [15] = target: Glucocorticoid receptor (Homo sapiens) (UniProt P04150); experiment: GR-GFP Redistribution (AID 450;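 active means compounds whose dose series gives a full or clear partial fitted curve of increased nuclear translocation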; further: potency means the concentration at half of the fitted maximal effect); details: U2OS GR-GFP nuclear translocation, laser cytometry, 2 h
# Chain of Glucocorticoid receptor (Homo sapiens) (P04150 whole entry, looked up, the tested form may be a part): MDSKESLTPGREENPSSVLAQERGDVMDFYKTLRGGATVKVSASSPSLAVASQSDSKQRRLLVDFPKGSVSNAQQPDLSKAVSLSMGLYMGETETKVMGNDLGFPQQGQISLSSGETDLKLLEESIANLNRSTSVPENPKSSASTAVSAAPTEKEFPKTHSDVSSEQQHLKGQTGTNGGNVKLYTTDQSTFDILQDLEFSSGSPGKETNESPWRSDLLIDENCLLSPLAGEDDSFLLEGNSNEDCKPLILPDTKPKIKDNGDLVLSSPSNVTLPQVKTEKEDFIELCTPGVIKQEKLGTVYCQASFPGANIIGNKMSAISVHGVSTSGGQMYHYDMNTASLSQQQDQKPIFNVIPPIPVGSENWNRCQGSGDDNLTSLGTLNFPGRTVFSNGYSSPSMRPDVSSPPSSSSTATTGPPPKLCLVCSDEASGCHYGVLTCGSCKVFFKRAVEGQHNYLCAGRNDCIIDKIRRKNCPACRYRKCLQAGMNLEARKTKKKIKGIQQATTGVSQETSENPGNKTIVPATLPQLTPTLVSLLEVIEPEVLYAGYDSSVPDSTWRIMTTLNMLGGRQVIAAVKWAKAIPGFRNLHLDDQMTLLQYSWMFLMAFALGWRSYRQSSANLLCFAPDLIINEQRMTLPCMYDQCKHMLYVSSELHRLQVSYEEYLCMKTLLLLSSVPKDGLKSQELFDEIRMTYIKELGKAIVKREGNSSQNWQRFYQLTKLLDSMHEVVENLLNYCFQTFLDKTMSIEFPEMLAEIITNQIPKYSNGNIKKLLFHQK
# [16] = target: Glucocorticoid receptor (Homo sapiens) (UniProt P04150); experiment: GR-EFC Redistribution (AID 451; calls by dose curve; further: potency means the concentration at half of the fitted maximal effect); details: CHO-K1 GR-EFC translocation, beta-gal luminescence, 2 h
# Method in brief: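 CHO-K1 cells stably expressing nuclear-localized β-gal enzyme acceptor and GR fused C-terminally to the enzyme donor fragment; ligand-driven nuclear translocation restores β-gal by complementation. Compounds titrated up to 46 uM final, 2 h at 37 °C; luminescence read.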
# [17] = target: 3',5'-cyclic-AMP phosphodiesterase 4B (Homo sapiens) (UniProt Q07343); experiment: qHTS Assay for Inhibitors of PDE-IV (AID 607; active means well fitted activation curve with a large enough effect in the main read-out, with a control signal flat, not every such curve was filed as active; further: % of control where 0% means no effect)
# Chain of 3',5'-cyclic-AMP phosphodiesterase 4B (Homo sapiens) (Q07343 whole entry, looked up): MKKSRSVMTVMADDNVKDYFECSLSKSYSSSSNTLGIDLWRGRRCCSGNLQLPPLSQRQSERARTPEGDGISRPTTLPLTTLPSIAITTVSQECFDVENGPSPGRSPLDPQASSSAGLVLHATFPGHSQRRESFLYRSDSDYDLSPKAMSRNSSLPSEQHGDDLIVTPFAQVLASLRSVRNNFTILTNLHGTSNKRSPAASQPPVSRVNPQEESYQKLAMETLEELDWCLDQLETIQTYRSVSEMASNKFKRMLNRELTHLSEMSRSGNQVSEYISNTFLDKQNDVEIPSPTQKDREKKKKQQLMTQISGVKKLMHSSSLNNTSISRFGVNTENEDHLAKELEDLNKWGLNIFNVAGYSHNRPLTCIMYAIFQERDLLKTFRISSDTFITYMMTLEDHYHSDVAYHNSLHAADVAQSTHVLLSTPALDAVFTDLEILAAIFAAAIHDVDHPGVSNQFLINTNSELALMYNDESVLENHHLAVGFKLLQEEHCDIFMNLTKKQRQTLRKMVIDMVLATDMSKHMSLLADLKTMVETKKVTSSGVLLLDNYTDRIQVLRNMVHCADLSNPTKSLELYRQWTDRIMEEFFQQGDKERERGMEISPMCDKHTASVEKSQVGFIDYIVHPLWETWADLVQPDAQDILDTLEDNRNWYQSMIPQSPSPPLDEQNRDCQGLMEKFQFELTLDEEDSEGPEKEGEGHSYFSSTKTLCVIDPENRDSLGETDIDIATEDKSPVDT
# Method in brief: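 Cell-based read-out of cAMP via a modified cyclic nucleotide-gated channel and membrane potential dye (535/590 nm) in HEK293 cells expressing PDE4 endogenously. Compounds tested up to 22.9 uM final; 100 uM RO 20-1724 reference.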
Compound,Potency [1],Potency [2],Potency [3],Potency [4] [µM],Potency [5],outcome [6],"activity change, negative = cytotoxicity [7]",Potency [8],Potency [9],Potency [10],"activity change, negative = cytotoxicity [11]",outcome [12],"activity change, negative = cytotoxicity [13]","activity change, negative = inhibition [14] [%]",Potency [15] [µM],Potency [16] [µM],outcome [17]
C[C@H]1O[C@@H](O[C@H]2[C@@H](O)C[C@H](O[C@H]3[C@@H](O)C[C@H](O[C@H]4CC[C@@]5(C)[C@H](CC[C@@H]6[C@@H]5C[C@@H](O)[C@]5(C)[C@@H](C7=CC(=O)OC7)CC[C@]65O)C4)O[C@@H]3C)O[C@@H]2C)C[C@H](O)[C@@H]1O,0.00125 µM (active),0.00438 µM (active),0.0128 µM (active),> 92,0.0073 µM (active),inactive,-91% (active),0.02 µM (active),inactive,0.0126 µM (active),-10.1%,inactive,,,,,
Oc1cccc(O)c1O,,,,> 92,,inactive,,inactive,inactive,,-27.7%,,-18.3%,,,,
Nc1ncnc2c1ncn2[C@H]1CC[C@@H](CO)O1,> 92 µM,> 92 µM,> 92 µM,> 92,> 92 µM,inactive,7.1%,inactive,inactive,inactive,2.7%,inactive,6.32%,,,,
CCCCO,> 92 µM,> 92 µM,> 92 µM,> 92,> 92 µM,inactive,-12.4% and 2.4%,inactive,inactive,inactive,-5.24% and 3.29%,inactive,-5.68% and -4.88%,,,,
CO,> 92 µM,> 92 µM,> 92 µM,> 92,> 92 µM,inactive,-1.78%,inactive,inactive,inactive,5.17%,inactive,8.2%,,,,
Nc1ccc(N=Nc2ccccc2)c(N)n1,> 92 µM,,> 92 µM,> 92,> 92 µM,,,,,,-20%,,-30.4%,-10,> 20.6,> 20.6,inactive
O.O.O.O.O.O.O.O=S(=O)([O-])[O-].[Co+2],> 92 µM,,> 92 µM,> 92,> 92 µM,,-26.9%,inactive,,inactive,,inactive,-16.8%,,,,
ClC(Cl)Cl,> 92 µM,> 92 µM,> 92 µM,> 92,> 92 µM,inactive,-17.2%,inactive,inactive,inactive,-11.2%,inactive,-12.8%,,,,
NC(N)=O,> 92 µM,> 92 µM,> 92 µM,> 92,> 92 µM,,-1.75%,inactive,inactive,inactive,-9.08%,inactive,12.5%,,,,
OC[C@H]1O[C@@H]2O[C@H]3[C@H](O)[C@@H](O)[C@@H](O[C@H]4[C@H](O)[C@@H](O)[C@@H](O[C@H]5[C@H](O)[C@@H](O)[C@@H](O[C@H]6[C@H](O)[C@@H](O)[C@@H](O[C@H]7[C@H](O)[C@@H](O)[C@@H](O[C@H]1[C@H](O)[C@H]2O)O[C@@H]7CO)O[C@@H]6CO)O[C@@H]5CO)O[C@@H]4CO)O[C@@H]3CO,> 92 µM,> 92 µM,> 92 µM,> 92,> 92 µM,inactive,-6.68%,inactive,inactive,inactive,-2.88%,inactive,-3.62%,,,,
CC[C@H]1OC(=O)[C@H](C)[C@@H](O[C@H]2C[C@@](C)(OC)[C@@H](O)[C@H](C)O2)[C@H](C)[C@@H](O[C@@H]2O[C@H](C)C[C@H](N(C)C)[C@H]2O)[C@](C)(O)C[C@@H](C)CN(C)[C@H](C)[C@@H](O)[C@]1(C)O,> 92 µM,,> 92 µM,> 92,,inactive,-19.1%,,inactive,,-18.1%,inactive,-23.6%,,,,
CC/C=C\C/C=C\C/C=C\CCCCCCCC(=O)O,> 92 µM,,> 92 µM,> 92,> 92 µM,inactive,-137% (active),inactive,inactive,,-15.2%,inactive,-20.9%,,,,
C[C@H](CCC(=O)O)[C@H]1CC[C@H]2[C@@H]3CC[C@@H]4C[C@H](O)CC[C@]4(C)[C@H]3C[C@H](O)[C@]12C,> 92 µM,> 92 µM,> 92 µM,> 92,> 92 µM,inactive,-91.1% (active),inactive,inactive,inactive,-13.4%,inactive,-18.5%,,,,
